In PubChem BioAssay AID1508600 (Functional Genomics Laboratory (NCATS/FGL), 2020):
About 3,700 (7%) of roughly 53,000 sequences were called active. This is one part of a sample in which actives are shown more often than they occur. Unmarked numbers belong to inactive results.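 Rule for the calls: active = gene knockdowns whose robust z-score for IL-1 alpha signal is at least 2 or at most -2, so actives lie on both sides; inactive = the rest.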

Test: Components of the Cytosolic LPS Sensing Pathway: Gene Identification via Genome-wide siRNA Screen;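 note: robust z of the log signal after scaling to non-targeting control siRNA wells of the plate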
Details: RAW264.7 macrophages, IL-1a HTRF, actives lie on both sides, screened at 100 nM (by protocol), cells primed 5 h with Pam3CSK4 first
Summary of the method: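 Knockdown: 100 nM siRNA, 48h, RAW264.7. Stimulation: Pam3CSK4 5 h, then LipidA via TransIT-TKO 24 h. Output: supernatant IL-1a HTRF, negative-control-normalized, log robust z-score; viability by CellTiter-Glo.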

In order of rising z-score:
1. GGUCAAGUCACUGGUGACGTT against Fabp3  -1.73
2. GGCCGUUUUUUGGCAUCGUTT against Acss1  -1.71
3. GGCUGUGGUAGAAAAGCUGTT against Hspg2  -1.65
4. GCCCUUUUACGGCAACAGATT against C2cd5  -1.48
5. GGACUUGGUGACUUACUUCTT against Smpdl3b  -1.42
6. GGAGCAUUCUCCAUCUAGCTT against Dennd2d  -1.41
7. GCAAUCGACCGCAUCCUAATT against Gm4827  -1.32
8. GGCAUUCCCAGUCGUAAAGTT against Kctd3  -1.1
9. GGAUUAAAUGGUGGUGGAGTT against Dnajb6  -1.1
10. GGCUUAGGUGUCCGAGAAATT against Wfdc2  -1.01
11. GGUUUUGGGCAAAAUUGAGTT against Edf1  -0.899
12. CCUGAUAAGCAAAUACGGCTT against Rep15  -0.893
13. CCACAUGCCAAAAUAAUACTT against Oxr1  -0.771
14. GCAGCAAUCAGAUCAUGUATT against Platr26  -0.694
15. GGUCUCACUGAAAAUGAAATT against Ces1g  -0.656
16. GCAUGUAGCCUGGCCUUCUTT against Zfp458  -0.591
17. GCAUUUCCCAGCCUGAUACTT against Aif1l  -0.584
18. GGGAUUGGUUAUUUUACAUTT against Trmt12  -0.578
19. GCUAAUGUGGAGGACUCACTT against Chml  -0.574
20. GGUUCGAGUCUCUUACUCUTT against Pou4f3  -0.574
21. GGAUGAGCAUAAAAGUCCUTT against Atf7ip  -0.536
22. GGCGAUUAUGGAAAAAUGUTT against Osbpl11  -0.431
23. GGUGAACCCUUUGAGGAAGTT against Gstt3  -0.42
24. GGAGCUAAAGCUGCUGAUUTT against S100g  -0.404
25. GGUCCAGAUUGCUUAGAUGTT against Zbtb11os1  -0.398
26. CGAUUUCACAAAAACAUGATT against Vta1  -0.394
27. GGACGGUAGCCAUAUUAAUTT against Spink2  -0.385
28. GGCCUACAUCAUUCACUCCTT against Olfr64  -0.384
29. GGAUGAAAUUGUGUUAUCUTT against Snrk  -0.371
30. GCCAUGGCAUAAAAACUGGTT against P2rx6  -0.329
31. GGCCAGGAAAAAAUCUGCATT against Neu1  -0.293
32. GGAAUCUCCACCAUACAGGTT against Vmn1r26  -0.263
33. GGACAAAGAAAAAGAUUCCTT against Stxbp6  -0.169
34. GGAUGCUGAAGUGAAGGACTT against Myt1  -0.157
35. CCACAUGAUCCUAACUUUGTT against Pqbp1  -0.157
36. GGAGAUUUCAUGAACUCUGTT against Srrm3  -0.141
37. GGAGGAGUCUUGAAUCCAGTT against Yod1  -0.122
38. CCCAGGACGACGACUUUUUTT against Pnmal1  -0.0664
39. GCGAUCACUUUUCAAGUUUTT against Rnf139  0.0177
40. GGAAAAAACGCACCAGCAUTT against Pou2f1  0.0271
41. GGAUGAUCACAAAGGUAUATT against 4632404H12Rik  0.0665
42. GCCGUAUUCAUUAAUAAAGTT against Ash1l  0.0753
43. GGAGACAGUUCAGAAGUGGTT against Glp2r  0.0837
44. GGGUGACCUUUACGUCUUCTT against Reep1  0.0877
45. CCCAGUUGGUGUUUAUAUATT against Ppp3cb  0.115
46. GGACAAGACCAUCUUCGAUTT against Sectm1a  0.21
47. GGCUUGUCGUCCUGGUGUATT against Rprd2  0.219
48. GGCUUUGAUGUCAGCACUGTT against Ngrn  0.247
49. GGUUAUGUGUUCCAUAGAUTT against Pcdhb13  0.248
50. GCUGAAGGGUCUCGUAUUGTT against Hes2  0.262
51. GGUCUUUUCUACAUGUGGATT against Olfr389  0.268
52. GGUGACACAGUACAAGAAGTT against Rpl36a  0.318
53. CCUGUCACAGAUGUAUGUGTT against Rnf149  0.331
54. GGUCAGAAGGUGUGUUAUATT against Rad52  0.338
55. GGGCUCCAAUUUGCUACCATT against Grp  0.342
56. CCAAAUCCCAGAGUUAUUUTT against Htr2c  0.361
57. GCAAAAGACCAUCUGAGUGTT against Adig  0.375
58. GGAAUUUUACCUUUUGGAUTT against Tm9sf3  0.408
59. CCUGGAACAUAGAUGUAUATT against Jmjd4  0.484
60. GGAAGAACUUGUCUCUUUUTT against Tmtc2  0.501
61. GGAAGAUGGGCUAUUUCAUTT against Gabra6  0.545
62. GGGAGAAGAAUUUGAACAGTT against Ak1  0.557
63. GGAGGAUCUAUACCACGGUTT against Npffr2  0.565
64. GGUGUUCUACUGUGCAUUATT against 9330132A10Rik  0.578
65. GCUCAUGCAUGGCUGUACATT against Gbp9  0.603
66. GGCAGCACCAUCGUCUAAUTT against 4930432E11Rik  0.622
67. GGUGUGCUCUGUAAAUCAUTT against Trappc2  0.656
68. GAAGUCUGUGACCAGUUCCTT against Fgf2os  0.735
69. GGAUAAACAGCUGAAGGUGTT against Ccs  0.762
70. GGAAAUAUGGCAAGAAUUUTT against Rgs7  0.781
71. GGGAUGCGGAGGUUUAAGATT against Dhx37  0.815
72. GGUGUUGGAGACCAUGGAUTT against Clcn6  0.829
73. CCAAUGCAAUGUUAGCUUUTT against Tas1r3  0.898
74. GGUAAUCCUGACUUCGUGGTT against Asb17  0.915
75. GGAAAUGUACCUGUUUGUUTT against Dnase1l2  0.928
76. GGAAAUCCUCAGACAAAUGTT against Pdc  0.93
77. CCUGAAGCCUCAAUACACATT against Ugt1a1  0.967
78. CGGCGAUGGAAAAAAAUUUTT against Tmem178  1.04
79. GGGUGCUUACAGAAUAUCUTT against Ms4a19  1.07
80. GGAAGAUCCAUUUAAUGUATT against Eps15  1.14
81. CCUUAUACCAUAGAGAACATT against Bfar  1.14
82. GGAACUGGAGAUGCACAGCTT against Mtcl1  1.2
83. CCCUGAAACCUCGGUGUUUTT against Vmac  1.34
84. GGCCUUUAUUCUAUGCAGUTT against Htr3a  1.59
85. GGCUUCAAGGACUUUACAATT against Mefv  1.62
86. GGCUGAAGUUCAUGAUGGCTT against Cd209d  1.7
87. GGUUUAUAUCCGUACACCUTT against Sp2  1.97

For GGAAUUGGCAUCCUUAAGCTT against Cops3, the z-score was 2.43 (active).
In the case of GUUCCUCAGUAUGUUGCCATT against Olfr126, the z-score is reported as -2.85 (active).
With GGCGAGAAACCUUUCAGAUTT against Zic4 the z-score was 4.72 (active).
With GGAUGCUGUAACACUUUAUTT against Bcl6 the z-score was 3.31 (active).
With CCAUAUCUAUGAUAUGGUUTT against Piezo2 the z-score was -2.18 (active).
In the case of CGGGUAAUAAGGAUUUGGGTT against Cadm4, the z-score is reported as 2.05 (active).
For GCUAGGUGGGCAACUGUAUTT against Lpar3, the z-score was 2.12 (active).
For GGAAAUUGUCAGGUCCUACTT against Rad50, the z-score was 2.94 (active).
For GGCAAGCCAGAGAAACUGATT against Rbm42, the z-score was 6.18 (active).
In the case of GCUAGAAAGGACUUCGUGGTT against Pla2g4f, the z-score is reported as -2.36 (active).
With CGUGAUGUACAUGCAGGAUTT against Slc48a1 the z-score was 2.83 (active).
With GGAGAAACGAAAAGACUCUTT against Brpf1 the z-score was -2.25 (active).
With GGAGGAUACAGUGGAGGGATT against Fbxl19 the z-score was 2.81 (active).
For CCACCAGGGAUCGUUAUAATT against Phyh, the z-score was 2.25 (active).
For CCAGACGCGUAACUGCUACTT against Cox6b2, the z-score was 3.26 (active).
For GGAAUGUUGGAAUCAAUUGTT against Gcm1, the z-score was 2.83 (active).
With GGUGGCAGACUGUGUUUAUTT against B3gnt8 the z-score was -2.08 (active).
With “GGACUUGGAAGUAAUUUUCTT against C230071H18Rik” the z-score was 2.06 (active).
In the case of GCUAGGUCAGGGAGUUUUATT against Exosc2, the z-score is reported as 3.33 (active).
For GGCCUAAACACGGUUUUCATT against Ppm1n, the z-score was 3.72 (active).
With GGGUCUGCUACAUCUUCGGTT against Ino80e the z-score was 2.27 (active).
